Screening data (PubChem BioAssay)
JMJD2A Tudor – qHTS Assay for Inhibitors of JMJD2A-Tudor Domain; Lysine-specific demethylase 4A (Homo sapiens), O75164; AlphaScreen JMJD2A-Tudor / H3K4me3 peptide binding; Potency, µM (top dose mostly 114 µM), without a hit: at the top dose activity change, negative = inhibition, most hits filed as inhibitors; 390,000 compounds, 4.4% hits; note: potency is the fitted concentration of half-maximal effect; % is set by controls: 0 for no effect and ±100 for the full control effect; nearly all actives have a fitted effect of over 50% in size
HP1b chromo inh – HTS for Inhibitors of HP1-beta Chromodomain Interactions with Methylated Histone Tails. AlphaScreen HP1-beta / biotin-H3K9me3 peptide binding. Potency, µM (series often up to 114 µM), for inactives: top-dose activity change, negative = inhibition, hits mostly inhibitors. Chromobox protein homolog 1 (Homo sapiens), P83916. 390,000 compounds, 0.56% hits; note: potency is the fitted concentration of half-maximal effect; nearly all actives have a fitted effect of over 70% in size
Target sequence (P83916 whole entry, looked up): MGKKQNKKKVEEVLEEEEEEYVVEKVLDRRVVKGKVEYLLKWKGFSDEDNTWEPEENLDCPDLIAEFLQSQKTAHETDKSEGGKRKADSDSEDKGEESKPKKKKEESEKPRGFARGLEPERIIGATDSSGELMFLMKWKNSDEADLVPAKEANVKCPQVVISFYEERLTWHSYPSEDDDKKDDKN
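HP1-beta protein (50 nM final) preincubated 30 min at room temperature with biotinylated H3(1-18)K9me3 peptide (50 nM) in PBS pH 7.4, 0.01% Tween-20, then compound added for 30 min. AlphaScreen streptavidin donor/nickel chelate acceptor beads (10 ug/mL final), 30 min dark, luminescence read.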
PLK1 PBD block – qHTS for Inhibitors of PLK1-PDB (polo-like kinase 1 - polo-box domain): Primary Screen; Potency, µM, inactives show max response, negative = inhibition, most hits filed as inhibitors; 360,000 compounds, 2.8% hits; AID 720504, 2013; Plk1 PBD binding of FITC phosphopeptide, fluorescence polarization; Serine/threonine-protein kinase PLK1 (Homo sapiens), P53350; note: potency is the fitted concentration of half-maximal effect; series mostly up to about 57 µM; % is set by controls: 0 for no effect and ±100 for the full control effect; nearly all actives have a fitted effect of over 65% in size
BAZ2B inh – qHTS Assay for Inhibitors of BAZ2B. Bromodomain adjacent to zinc finger domain protein 2B (Homo sapiens), Q9UIF8. Potency, µM (highest dose often 114 µM), without a hit: at the top dose activity change, negative = inhibition, hits mostly inhibitors. AID 504333, 2011. AlphaScreen BAZ2B-H3K14Ac peptide displacement. 360,000 compounds, 4.4% hits; note: potency is the fitted concentration of half-maximal effect; % is set by controls: 0 for no effect and ±100 for the full control effect; nearly all actives have a fitted effect of over 60% in size
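BAZ2B 50 nM plus b-H3(5-23)K14Ac 50 nM, PBS pH 7.4/0.01% Tween-20, 30 min RT; compound added (max 110 uM), 30 min RT; streptavidin donor/Ni-chelate acceptor beads 10 ug/mL final, 20 min dark; AlphaScreen read.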
PI5P4Ka inh – qHTS for Inhibitors of phosphatidylinositol 5-phosphate 4-kinase (PI5P4K) | PI5P4Kalpha enzyme, ADP-Glo luminescence, 60 min; active compounds read low | max response, % | 330,000 compounds, 1.2% hits | Phosphatidylinositol 5-phosphate 4-kinase type-2 alpha (Homo sapiens), P48426; active = max response of -50% or lower; inconclusive = between -30% and -50%; inactive = -30% or higher; note: value at the top dose of about 77 µM; % is set by controls: 0 for no effect and ±100 for the full control effect
Target sequence (P48426 whole entry, looked up): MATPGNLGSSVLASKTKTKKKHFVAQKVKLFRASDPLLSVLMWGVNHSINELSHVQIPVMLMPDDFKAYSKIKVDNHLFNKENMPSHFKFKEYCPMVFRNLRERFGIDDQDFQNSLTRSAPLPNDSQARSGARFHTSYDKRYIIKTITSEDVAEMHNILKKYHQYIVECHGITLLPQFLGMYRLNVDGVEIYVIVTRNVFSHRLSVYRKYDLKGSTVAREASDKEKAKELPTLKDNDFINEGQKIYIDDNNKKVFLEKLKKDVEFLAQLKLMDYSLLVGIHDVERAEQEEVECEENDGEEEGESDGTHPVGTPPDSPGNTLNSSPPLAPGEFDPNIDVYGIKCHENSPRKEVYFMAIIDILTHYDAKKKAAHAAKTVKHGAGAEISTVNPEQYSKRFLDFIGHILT
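ADP-Glo luminescence end-point after a 60 min room-temperature kinase reaction. PI5P4Kalpha and substrate in HEPES pH 7.4 buffer with EGTA, 0.1% CHAPS and 5% DMSO; ATP at 5 microM final.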
G9a inh – qHTS Assay for Inhibitors of Histone Lysine Methyltransferase G9a | Potency, µM (highest dose often 102 µM), for the others: at the highest dose activity, negative = inhibition, hits mostly inhibitors | G9a H3K9 monomethylation, AlphaScreen, 2 h | Histone-lysine N-methyltransferase EHMT2 (Homo sapiens), Q96KQ7 | AID 504332, 2011 | 350,000 compounds, 8.8% hits; note: potency is the fitted concentration of half-maximal effect; % is set by controls: 0 for no effect and ±100 for the full control effect; nearly all actives have a fitted effect of over 75% in size
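AlphaScreen detection with an anti-monomethyl H3K9 antibody quantified product after a 2 h room-temperature reaction containing 500 nM biotinylated H3K9 peptide, 20 µM SAM and 20 nM enzyme, which had been preincubated 15 min with compound.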
Numbers without * were called inactive; ? = inconclusive; · = no result given; [ ] = another dose, or the depositor's remark. An excerpt weighted towards active compounds, which were near 12% of everything screened. Unless noted, calls come from the whole dose curve; as a rule, active = well fitted curve in the direction sought with a large enough effect; inconclusive = small, poorly fitted or top-dose-only effect, or another doubt; inactive = no such curve, though single readings can be large; an effect the other way counts as inactive or inconclusive.

SMILES	JMJD2A Tudor	HP1b chromo inh	PLK1 PBD block	BAZ2B inh	PI5P4Ka inh	G9a inh
O=[N+]([O-])c1ccc2nc(-c3ccc(Cl)cc3)[nH]c2c1	-20%	11%	-19%	-4%	?	40µM*
CC1=C(c2ccc(C)c(C)c2)S(=O)(=O)N=C1N1CCC(C(=O)Nc2cccc(F)c2)CC1	-15%	?	·	-6%	·	3%[59 µM]
COCCNC(=O)C1CCCN(Cc2cccc(Cl)c2)CC1 (stereo not drawn)	·	·	-9%	·	-1	·
CSC1=C(C#N)C(CC(C)C)C(C(C)=O)=C(C)N1 (stereo not drawn)	12%	53%	-17%	6%	-11	50µM*
CC(C)=NNc1cc([N+](=O)[O-])cc2c1C(=O)N(C)S2=O (stereo not drawn)	-4%	40%	2%	-16%	-4	45µM*
COc1c[nH]n(C2CCCCC2)c(=O)c1=O	20µM*	7%	-4%	?	·	22µM*
COc1ccc(-c2cc(-c3cccs3)c(C#N)c(SCC(=O)NCc3ccccc3)n2)cc1	0%	31%	1%	2%[57.1 µM]	-4	1%
COC(=O)c1ccccc1NC(=O)c1ccc(F)cc1F	-3%	·	·	·	·	·
COc1cc(-c2ccc3ncnc(NCc4cccs4)c3c2)cc(OC)c1OC	-16%	·	·	·	·	·
C/[N+]([O-])=C\c1coc2ccccc2c1=O	13%	10%	-7%	1%	-10	4%
N#Cc1nc(-c2ccc(Cl)cc2)oc1NCCc1ccccn1	-11%	15%	-7%	6%	-9	?
O=C(O)CC1=C(O)C(=O)N(c2ccccc2)C1c1ccc(Br)cc1 (stereo not drawn)	-11%	30%	-8%	-6%	6	39%[0.501 µM]
COc1cccc(C2=CC(c3ccc(OC)c(OC)c3OC)n3ncnc3N2)c1 (stereo not drawn)	-33%	25%	·	50µM*	·	?
COc1ccc(C(=O)N2CCN(c3ccc(N4CCOCC4)nn3)CC2)cc1OC	-17%	13%	-5%	12%	4	-35%
Cc1cccc2c(=O)c(C(=O)NCCc3ccccc3)c[nH]c12	-25%	16%	-6%	-27%	5	38%
Cc1cc(C)n2nc(-c3ccsc3-n3c(C)ccc3C)cc2n1	?	-7%	-23%	-36%	-2	50µM*
Cc1c(Cl)cccc1-c1ccc(/C=N/n2cnnc2)o1	-35%	-4%	-2%	?	-13	?
c1ccc(CSc2ncn[nH]2)nc1	-7%	0%	-21%	-27%	-1	45µM*
COC(=O)c1sc(NC(=O)c2cccc([N+](=O)[O-])c2)c(C(N)=O)c1C	-11%	?	27µM*	1%	-15	10µM*
Cc1ccc(Oc2nc(CN3CCOCC3)nc3sc4c(c23)CCC(C)C4)cc1 (stereo not drawn)	?	-5%	-9%	?	-2	79µM*
O=C(N/N=C/c1ccc2c(c1)OCO2)c1ccc(Br)o1	?	-8%	-9%	79µM*	2	?
COC(=O)[C@@]12CCCN1[C@H](c1ccc(-c3ccccc3)cc1)[C@H]1C(=O)N(C)C(=O)[C@H]12	79µM*	7%	-13%	-13%	0	15%[2.33 µM]
Cc1cccc(C(=O)Nc2nc3nc(-c4ccccc4)cc(=O)n3[nH]2)c1	-22%	62%	·	?	·	2%[59 µM]
CCOC(=O)c1[nH]n(-c2ccc(Cl)cc2)c(=O)c1C	71µM*	?	-9%	?	?	?
Cc1sc2nc(SCC(=O)Nc3cccc(C(=O)O)c3)[nH]c(=O)c2c1C	-23%	-14%	?	-6%	-73*	25µM*
SMILES	JMJD2A Tudor	HP1b chromo inh	PLK1 PBD block	BAZ2B inh	PI5P4Ka inh	G9a inh
COc1ccc(CNc2oc(-c3ccccc3)nc2C#N)cc1	?	-17%	-12%	45µM*	2	40µM*
Cc1cc(=O)c2c([nH]1)c(C)cc1[nH]c(C)c(C)c12	-15%	28%	-29%	0%	-10	8%[59 µM]
Cc1oc2ccc(O)c(CN3CCOCC3)c2c1C(=O)Nc1ccc(C(C)C)cc1	-23%	55%	·	-21%	·	2%[59 µM]
CC(=O)c1ccc(NS(=O)(=O)c2ccc3[nH]c4c(c3c2)CCCCCC4)cc1	-34%	19%[57 µM]	·	?	·	-47%[59 µM]
CCOC(=O)C1=C(CSc2nc(C)ccc2C#N)OC(N)=C(C#N)C1c1cccc(OC)c1OC (stereo not drawn)	?	16%	21µM*	56µM*	6	7.1µM*
CCN(Cc1ccccc1)C(=O)Cn1c(=O)oc2cc(S(=O)(=O)N3CCCCCC3)ccc21	-10%	58%	·	25%	·	6%[59 µM]
CN(C)c1ccc(-c2cncnc2-n2ccnc2)cc1	·	·	·	·	·	-9%[0.501 µM]
CC(C)CN1C(=O)/C(=C/c2c(N3CCc4ccccc4C3)nc3ccccn3c2=O)SC1=S	·	·	·	-38%	·	35µM*
CC(=O)Nc1ccc(-c2csc(Nc3ccccn3)n2)cc1	-20%	24%	-3%	-5%	3	·
O=C(CN1CCN(C(=O)C2CCCO2)CC1)Nc1cc(Cl)ccc1Cl (stereo not drawn)	2%	27%	0%	22%	2	-1%
O=C(Cn1nc(C(=O)O)c2ccccc2c1=O)NCc1ccco1	-11%[11.4 µM]	?	21µM*	·	-11	-45%
Oc1ccc(-c2n[nH]c(=S)n2-c2ccc3c(c2)OCCO3)cc1	?	-16%	?	?	-18	0.71µM*
CCn1c(CN2CCCCC2)nc2cc(NC(=O)c3ccc([N+](=O)[O-])cc3)ccc21	-17%	17%	·	-5%	·	-10%[59 µM]
COc1ccccc1CNC(=O)c1ccc(CSc2nc3ccncc3n2Cc2ccccc2C)cc1	-21%	15%	·	-4%	·	?
c1ccc(Nc2ncnc3[nH]ncc23)cc1	-7%	47%	-3%	-5%	-18	50µM*
